KDM4E inh: qHTS Assay for Inhibitors of Human Jumonji Domain Containing 2E (JMJD2E); Potency, µM (titrated, usually from 57.1 µM), for inactives: at the top dose activity change, negative = inhibition, hits mostly inhibitors; actives 1.6% (n = 230,000); Lysine-specific demethylase 4E (Homo sapiens), B2RXH2; AID 2147, 2009; JMJD2E catalytic domain, FDH-coupled NADH fluorescence (FDH is formaldehyde dehydrogenase);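 further: 0% = wells with enzyme and -100% = buffer wells without enzyme; nearly all actives have a fitted effect of over 50% in size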
Tau fibril FP: qHTS for Inhibitors of Tau Fibril Formation, Fluorescence Polarization; Microtubule-associated protein tau (Homo sapiens), P10636; K18 P301L tau heparin fibrillization, Alexa594 FP, 6 h; Potency, µM (doses to about 57.7 µM), for inactives: top-dose activity, negative = inhibition, usual class: inhibitors; actives 0.39% (n = 280,000); AID 1468, 2008; further: nearly all actives have a fitted effect of over 55% in size
Target sequence (P10636 561-689 P618L limits assumed): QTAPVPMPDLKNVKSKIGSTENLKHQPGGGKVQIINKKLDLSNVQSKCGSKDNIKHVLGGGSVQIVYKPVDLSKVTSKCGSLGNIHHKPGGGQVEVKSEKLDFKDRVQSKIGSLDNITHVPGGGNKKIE
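Compound effects on tau fibrillization are measured by Alexa 594 fluorescence polarization (ex 555, em 632 nm). K18 P301L tau is used at 15 uM with 0.24 uM labeled tracer, and 20 uM heparin induces aggregation over 6 hr at 37 C.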
TRb-SRC2 inh: qHTS for Inhibitors of the Interaction of Thyroid Hormone Receptor and Steroid Receptor Coregulator 2 | Thyroid hormone receptor beta (Homo sapiens), P10828 | TRbeta-SRC2 peptide binding, fluorescence polarization; receptor liganded with 1 µM T3 | Potency, µM (series often up to 106 µM), without a hit: at the top dose activity change, negative = inhibition, actives largely listed as inhibitors | actives 0.065% (n = 280,000) | AID 1469, 2008;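 further: plate controls were bound peptide for no effect and peptide without receptor for full effect; nearly all actives have a fitted effect of over 50% in size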
Target sequence (P10828 whole entry, looked up): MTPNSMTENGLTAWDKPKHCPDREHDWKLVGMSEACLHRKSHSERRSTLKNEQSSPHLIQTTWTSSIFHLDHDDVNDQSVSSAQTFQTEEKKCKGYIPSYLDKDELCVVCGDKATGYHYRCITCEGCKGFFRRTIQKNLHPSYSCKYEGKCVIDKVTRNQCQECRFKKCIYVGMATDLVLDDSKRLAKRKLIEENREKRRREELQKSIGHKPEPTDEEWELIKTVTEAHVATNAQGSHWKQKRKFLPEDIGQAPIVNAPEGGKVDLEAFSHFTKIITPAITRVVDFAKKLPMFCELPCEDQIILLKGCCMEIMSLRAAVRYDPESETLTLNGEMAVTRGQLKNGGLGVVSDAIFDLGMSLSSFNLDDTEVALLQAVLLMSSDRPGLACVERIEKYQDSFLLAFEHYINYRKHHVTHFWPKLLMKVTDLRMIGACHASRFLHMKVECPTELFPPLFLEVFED
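A fluorescence polarization screen tested compounds at multiple concentrations against complex formation between 0.6 uM TRb ligand-binding domain and 20 nM Texas Red SRC2 peptide, with 1 uM T3 present; readout after 5 hr.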
TexasRed fluor: Total Fluorescence Counterscreen for Inhibitors of the Interaction of Thyroid Hormone Receptor and Steroid Receptor Coregulator 2; TRb/SRC2 Texas Red total fluorescence interference; Potency, µM (top dose mostly 106 µM), for the others: at the highest dose fluorescence change, negative = quenching; actives 0.29% (n = 280,000); AID 1479, 2009; active means well fitted curve in either direction with a large enough effect; inconclusive means small, poorly fitted or top-dose-only effect
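Flags fluorescent or light-absorbing compounds by total fluorescence, S + 2P, at 555 nm excitation and 632 nm emission. Mixture: 20 nM Texas Red SRC2 peptide, 0.6 uM human TRb LBD, 1 uM T3, 5% DMSO; compound exposure 5 h at ambient temperature.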
Tau fluor counter: Counterscreen qHTS for Inhibitors of Tau Fibril Formation, Fluorescence Polarization. tau K18 P301L Alexa594 fluorescence, heparin fibrillization. Potency, µM (titrated, usually from 57.7 µM), without a hit: at the highest dose activity change, negative = decrease. actives 0.93% (n = 280,000); further: nearly all actives have a fitted effect of over 55% in size
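Human K18 P301L tau (15 uM unlabeled plus 0.24 uM Alexa 594-labeled, final) in 100 mM sodium acetate pH 7 was mixed with compound and 20 uM heparin and incubated 6 hr at 37 C.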
Tau ThT inhib: qHTS for Inhibitors of Tau Fibril Formation, Thioflavin T Binding. recombinant tau K18 P301L (four-repeat tau fragment), heparin-induced fibrillization, ThT fluorescence. Microtubule-associated protein tau (Homo sapiens), P10636. actives 2.1% (n = 270,000). Potency, µM (doses to about 57.4 µM), inactives show top-dose activity, negative = inhibition, most hits filed as inhibitors; further: nearly all actives have a fitted effect of over 55% in size
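Heparin-induced fibrillization of the P301L-mutant K18 repeat-domain fragment of human tau was followed by ThT binding in quantitative high-throughput format.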
* hit, by the source's call; ? = inconclusive; . = no result given; [ ] = dose if it differs, or a comment. This is a sample that favours compounds with a hit; in the whole collection about 3.5% have one here. Unless noted, the call rests on the fitted dose curve; in most records, active means well fitted curve in the direction sought with a large enough effect; inconclusive means small, poorly fitted or top-dose-only effect, or another doubt; inactive means no such curve, though single readings can be large; an effect the other way counts as inactive or inconclusive. Unless noted, on the % scale 0 is the no-effect control and ±100 the full control effect; potency means the concentration at half of the fitted maximal effect.

SMILES	KDM4E inh	Tau fibril FP	TRb-SRC2 inh	TexasRed fluor	Tau fluor counter	Tau ThT inhib
CCCc1nn2cc(-c3ccc(C)c(C)c3)nc2s1	.	0.6%	2.8%	-0.1%	-24.1%	?
CN(C)/N=C/C=C1\CCC/C(=C/c2cccs2)C1=O	8.4%	0.4%	0.7%	0.4%	-10.3%	0.631µM*
COc1ccc(Nc2c([N+](=O)[O-])ccc3c2=NC2(CCCCC2)N=3)cc1	?	?	-4.4%	-9.7%	?	15.8µM*
CC(/C=C1\SC(=S)N(CCCC(=O)Nc2ccc(C(=O)O)c(O)c2)C1=O)=C\c1ccccc1	6.8%	-8.6%	-1.4%	-1.7%	?	5.01µM*
COc1cccc(N2CCN(c3ncnc4c3[nH]c3ccccc34)CC2C)c1 (configuration not stated)	-14.7%	?	-6.8%	-1.6%	14.1µM*[quencher]	?
O=C(CSc1nc2ccc(S(=O)(=O)N3CCOCC3)cc2[nH]1)N1CCOCC1	-3.1%	?	9.6%	-0.1%	-25.7%	28.2µM*
CCOc1ccc(CNC(=O)C2CCCN(c3nn4cc(-c5ccc(F)cc5)nc4s3)C2)cc1 (configuration not stated)	.	6.0%	-4.9%	4.2%	-14.9%	?
COc1ccc(S(=O)(=O)/N=C2/NC(=O)/C(=C\c3cc(OC)c(OC)cc3[N+](=O)[O-])S2)cc1	-5.2%	-3.3%	3.0%	-8.3%	?	22.4µM*
O=C(O)c1ccc(Cl)c2c1C1C=CCC1C(c1ccccn1)N2 (configuration not stated)	25.1µM*	?	?	-2.7%	14.1µM*[quencher]	14.1µM*
COc1ccccc1-c1nc2ccccc2nc1-c1ccccc1OC	-11.3%	1.2%	-5.2%	-5.2%	-4.2%	0.2%
Nc1c(C(=O)c2ccccc2)sc2nsc(SCCN3CCCC3)c12	5.9%	-14.3%	-0.8%	-2.9%	?	15.8µM*
O=C(CNc1ccc2c(c1)OCO2)N/N=C\c1cn(Cc2ccccc2)c2ccccc12	-12.4%	2.5%	-0.2%	0.3%	10µM*[quencher]	?
Cn1cccc1/C=C1\SC(=S)N(NC(=O)c2ccc(F)cc2)C1=O	-7.5%	-13.4%	-5.1%	-0.8%	?	3.55µM*
COc1ccc2nc3ccccc3nc2c1N	?	?	-26.5%	?	?	10µM*
COc1ccc2cc(C(=O)N/N=C/c3sc4ccccc4c3O)ccc2c1	?	-5.6%	5.6%	-2.0%	7.94µM*[quencher]	1.26µM*
O=C(NCCC(c1ccccc1)c1ccccc1)c1ccc(Br)o1	2.0%	-5.3%	3.0%	-3.9%	-21.3%	?
CCC(=O)NCC(=O)OCC(=O)c1ccccc1	2.6%	-3.7%	-6.2%	2.4%	-4.1%	-6.9%
O=C(CN(c1ccc(Cl)c(C(F)(F)F)c1)S(=O)(=O)c1ccccc1)Nc1cccnc1	.	-19.8%	-4.3%	-11.9%	?	-9.7%
CC(=O)Nc1ccc(-c2csc(Nc3ccc(S(N)(=O)=O)cc3)n2)cc1	2.8%	9.1%	15.3%	-7.7%	-16.4%	?
COc1cc(S(=O)(=O)NCCc2c(C)[nH]c3ccc(C)cc23)ccc1Br	.	?	-2.8%	-1.6%	14.1µM*[quencher]	?
COc1ccccc1NC(=O)CSc1nnc(N)s1	.	-4.4%	-4.7%	-6.6%	6.0%	-15.2%
O=C(CCCN1C(=O)/C(=C/c2cccs2)SC1=S)Nc1cccc(C(=O)O)c1	?	5.7%	-4.9%	-3.6%	-10.9%	?
CCOC(=O)c1[nH]c2cc3c(cc2c1NC(=O)CN1CCC(C)CC1)OCO3	?	10.0%	0.0%	-6.8%	-23.2%	-20.4%
O=C(N=Nc1c(O)[nH]c2ccccc12)c1cc(-c2cccs2)[nH]n1	-4.9%	-6.4%	10.5%	-16.8%	?	.
N=C(N)c1ccc(Cl)cc1	9.2%	-1.9%	-5.2%	1.0%	6.8%	4.8%
SMILES	KDM4E inh	Tau fibril FP	TRb-SRC2 inh	TexasRed fluor	Tau fluor counter	Tau ThT inhib
CC(Cc1ccccc1)N/C=C1/CC(=O)NC1=O (configuration not stated)	-6.5%	-5.4%	-28.2%	1.8%	-9.7%	-4.3%
Nc1cc([N+](=O)[O-])ccc1Nc1ccc(O)cc1	?	?	-5.7%	-2.8%	20µM*[quencher]	12.6µM*
CC(C)(C)c1ccc(/C=N/NC(=S)Nc2cccnc2)cc1	-10.0%	10.5%	-1.8%	0.0%	-7.5%	-4.7%
CCN(CC)c1ccc(/C=N/NC(=O)Nc2ccccc2)cc1	?	2.0%	-1.5%	-2.6%	14.1µM*[quencher]	14.1µM*
Cc1ccc(CNC(=O)CCS(=O)(=O)c2cc3c4c(c2)CCN4C(=O)CC3)cc1	.	2.5%	0.2%	-1.8%	0.9%	-0.5%
O=C(Nc1ccc(OC(F)F)cc1)Nc1cccc(C(F)(F)F)c1	-1.6%	25.1µM*	-3.1%	-2.8%	?	-5.4%
Fc1ccc(Nc2nc(SCc3cccc(Cl)c3)nc3ccccc23)cc1	.	8.91µM*	5.0%	-1.3%	?	11.4%
COC(=O)c1ccc(NC(=O)CO/N=C2\CCCc3nonc32)cc1	-1.5%	9.7%	8.1%	-2.2%	-12.7%	-10.6%
Cc1cccc(CC(=O)NCCc2sc3nc(-c4ccc(F)cc4)nn3c2C)c1	.	-3.1%	-6.4%	-1.5%	-11.6%	-14.8%
Oc1cccc(-c2nc(-c3cccs3)c(-c3cccs3)[nH]2)c1	.	?	5.5%	-1.9%	12.6µM*[quencher]	15.8µM*
COc1ccc(C(=O)/C=C/Nc2ccc([N+](=O)[O-])cc2C)c(OC)c1	-6.8%	?	0.0%	-0.8%	-27.7%	?
COc1cc2c(cc1OC)C(c1ccccc1)CN(C)CC2 (configuration not stated)	1.6%	-13.9%	-4.9%	-0.6%	-7.7%	-10.3%
Cc1cccc(NC(=O)N2CC=C(c3c[nH]c4ccccc34)CC2)c1C	.	3.2%	1.7%	-1.7%	25.1µM*[quencher]	?
CCCCC(NC(=O)c1ccccc1)C(=O)OCC(=O)N1c2ccccc2Sc2ccccc21 (configuration not stated)	3.7%	1.6%	10.4%	-0.5%	6.2%	8.8%
Cc1cccc(NC(=O)c2sc3nc(N)c(C#N)cc3c2N)c1	-8.1%	?	-12.6%	-3.8%	?	?
Cc1cc2oc(=O)cc(-c3ccccc3)c2c(C)c1-c1ccc(F)c(Cl)c1	.	-1.1%[81.3 µM]	3.1%	0.0%	-3.6%[81.3 µM]	-11.9%[81.4 µM]

Screening results from PubChem.
